High-throughput results deposited in PubChem BioAssay by National Center for Advancing Translational Sciences (NCATS).
GCN5L2 inh = blocks human GCN5L2 histone acetyltransferase; GCN5L2 HAT assay, ThioGlo1 CoA-SH fluorescence; Potency, µM (titrated, usually from 58.9 µM), for the others: top-dose activity change, negative = inhibition, hits mostly inhibitors; 390,000 compounds, 0.21% hits; AID 504327; also: potency is read from the fitted curve at half-maximal effect; % is scaled to controls: 0 for no effect and ±100 for the full control effect
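Preincubate 20nM GCN5L2 with compound 15 min, RT → add 50uM ThioGlo1 + 75uM H3(1-25) + 70uM acetyl-CoA → read fluorescence 0 and 20 min. Primary qHTS; fluorescent artifacts likely.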
JMJD2A Tudor = inhibitors of human JMJD2A Tudor domain. 390,000 compounds, 4.4% hits. Potency, µM (doses to about 114 µM), without a hit: at the highest dose activity change, negative = inhibition, hits mostly inhibitors. AlphaScreen JMJD2A-Tudor / H3K4me3 peptide binding. O75164; also: potency is read from the fitted curve at half-maximal effect; % is scaled to controls: 0 for no effect and ±100 for the full control effect; nearly all actives have a fitted effect of over 50% in size
BAZ2B inh = inhibitors of human BAZ2B bromodomain | 360,000 compounds, 4.4% hits | AlphaScreen BAZ2B-H3K14Ac peptide displacement | Q9UIF8 | Potency, µM (titrated, usually from 114 µM), for inactives: top-dose activity change, negative = inhibition, usual class: inhibitors; also: potency is read from the fitted curve at half-maximal effect; % is scaled to controls: 0 for no effect and ±100 for the full control effect; nearly all actives have a fitted effect of over 60% in size
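In this displacement format the biotinylated H3(5-23) peptide acetylated at Lys14 serves as ligand at 50 nM, with BAZ2B at 50 nM in PBS pH 7.4 containing 0.01% Tween-20. Donor and acceptor beads are 10 ug/mL final.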
HP1b binding inh = blocks HP1-beta chromodomain binding to methylated histone tails. AlphaScreen HP1-beta / biotin-H3K9me3 peptide binding. Potency, µM (doses to about 114 µM), inactives show top-dose activity change, negative = inhibition, hits mostly inhibitors. 390,000 compounds, 0.56% hits. AID 540317; also: potency is read from the fitted curve at half-maximal effect; nearly all actives have a fitted effect of over 70% in size
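HP1-beta protein (50 nM final) preincubated 30 min at room temperature with biotinylated H3(1-18)K9me3 peptide (50 nM) in PBS pH 7.4, 0.01% Tween-20, then compound added for 30 min. AlphaScreen streptavidin donor/nickel chelate acceptor beads (10 ug/mL final), 30 min dark, luminescence read.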
PI5P4K alpha inh = PI5P4K alpha (human) kinase inhibition. P48426. 330,000 compounds, 1.2% hits. max response, %. PI5P4Kalpha enzyme, ADP-Glo luminescence, 60 min; stronger effect = lower value. AID 652105; active = max response of -50% or lower; inconclusive = between -30% and -50%; inactive = -30% or higher; also: value at the top dose of about 77 µM; % is scaled to controls: 0 for no effect and ±100 for the full control effect
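Human PI5P4Kalpha with substrate in 0.038 M HEPES pH 7.4, 0.28 mM EGTA, 0.1% CHAPS, 5% DMSO; reaction started with 5 microM ATP (final), 60 min at room temperature. ADP formed read by ADP-Glo luminescence.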
PLK1 PBD inh = blocks phosphopeptide binding to human PLK1 polo-box domain. P53350. Plk1 PBD binding of FITC phosphopeptide, fluorescence polarization. Potency, µM, without a hit: max response, negative = inhibition, most hits filed as inhibitors. 360,000 compounds, 2.8% hits. AID 720504; also: potency is read from the fitted curve at half-maximal effect; series mostly up to about 57 µM; % is scaled to controls: 0 for no effect and ±100 for the full control effect; nearly all actives have a fitted effect of over 65% in size
Target sequence (P53350 whole entry, looked up, the tested form may be a part): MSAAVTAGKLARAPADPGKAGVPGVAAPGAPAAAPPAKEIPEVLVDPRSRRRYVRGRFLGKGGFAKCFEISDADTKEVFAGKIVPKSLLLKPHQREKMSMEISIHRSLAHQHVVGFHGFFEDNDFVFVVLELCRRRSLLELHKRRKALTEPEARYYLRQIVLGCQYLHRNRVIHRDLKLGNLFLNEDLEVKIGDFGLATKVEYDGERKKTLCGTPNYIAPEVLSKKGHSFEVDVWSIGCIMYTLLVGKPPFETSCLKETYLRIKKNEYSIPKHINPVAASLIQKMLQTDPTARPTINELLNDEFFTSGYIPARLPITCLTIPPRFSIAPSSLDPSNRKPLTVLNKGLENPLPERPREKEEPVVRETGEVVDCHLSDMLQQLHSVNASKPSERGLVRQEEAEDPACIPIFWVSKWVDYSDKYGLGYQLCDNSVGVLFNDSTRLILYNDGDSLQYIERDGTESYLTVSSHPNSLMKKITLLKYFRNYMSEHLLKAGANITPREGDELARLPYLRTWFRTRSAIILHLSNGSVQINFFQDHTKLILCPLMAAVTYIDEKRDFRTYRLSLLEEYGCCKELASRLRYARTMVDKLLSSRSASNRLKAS
Numbers without * were called inactive; ? = inconclusive; . = not tested or not shown; [ ] = another dose, or the depositor's remark. The list is not random: actives were taken first. Their share in the collection is about 7%. Unless noted, calls follow the shape of the dose curve; as a rule, active = well fitted curve in the direction sought with a large enough effect; inconclusive = small, poorly fitted or top-dose-only effect, or another doubt; inactive = no such curve, though single readings can be large; an effect the other way counts as inactive or inconclusive.

SMILES	GCN5L2 inh	JMJD2A Tudor	BAZ2B inh	HP1b binding inh	PI5P4K alpha inh	PLK1 PBD inh
O=C(NC1CCCCC1)n1c(=O)oc2ccccc21	2%	38%	7%	133%	.	?
CCc1cccc(NC(=O)c2sc3nc4n(c(=O)c3c2C)CCC4)c1	-8%	-1%	-18%	20%	8	-10%
COc1ccc(CNC(=O)c2sc3nc4n(c(=O)c3c2C)CCCC4)cc1	?	89µM*	45µM*	56%	.	.
O=C(c1ccccc1)c1coc2ccc(O)c(CN3CCOCC3)c12	-5%	-2%[11.4 µM]	-3%	-10%	-17	21µM*
O=c1[nH]c(=O)c2nnc(N/N=C\c3ccc(O)cc3)nc2[nH]1	-7%	?	?	40%	?	-1%
CCCCC(=O)NNC(=S)NC(=O)c1ccc([N+](=O)[O-])cc1	?	32µM*	?	?	-25	24µM*
CC(=O)Nc1ccc(C=CC=Cc2cccc([N+](=O)[O-])c2)cc1	.	79µM*	.	?	-16	0%
NS(=O)(=O)c1ccc(N/N=C2/CCCCC2C2CCCCC2)c([N+](=O)[O-])c1 (centres undefined)	-15%	28µM*	10µM*	32µM*	1	-14%
O=C1C=CC(=O)N1c1ccccn1	.	89µM*	.	?	-3	-14%
COc1ccccc1-c1nc(C#N)c(N2CCN(Cc3ccccc3)CC2)o1	-14%	?	28µM*	14µM*	0	-2%
COc1cccc(C(=O)N2CCC[C@H]2C(=O)N2CCC[C@H]2C(=O)N[C@H](C)c2ccccc2)c1	.	.	.	.	1	-6%
O=S(=O)(/C(=C/c1ccc(C(F)(F)F)cc1)c1nc2ccccc2[nH]1)c1ccccc1	-1%	79µM*	-30%	-12%	-6	0%
COc1ccc(CCNC(=O)CNS(=O)(=O)c2ccc(N(C)C)c([N+](=O)[O-])c2)cc1OC	1%	-16%	-22%	34%	7	-28%
O=[N+]([O-])c1cc(/C=N/n2c(-c3ccncc3)n[nH]c2=S)ccc1Cl	-13%	?	?	6%	?	-22%
O=C(NC1=NCCS1)C12CC3CC(C1)CC(C(=O)NC1=NCCS1)(C3)C2	-3%	56µM*	50µM*	0%	-4	-12%
CC(=O)Nc1ccc(S(=O)(=O)N2CCN(S(=O)(=O)c3ccc4c(c3)OCCO4)CC2)cc1	.	-5%	.	.	.	.
Oc1cc(O)c(CN2CCOCC2)cc1CN1CCOCC1	.	79µM*	.	71µM*	4	?
O=C1NC[C@H](CCCCN2CCN(CC3CCCCC3)C(=O)C2=O)N(CCC2CCCCC2)C1=O	.	.	.	.	-1	-3%
Cc1ccc(-n2cc(C(=O)c3ccccc3O)cn2)cc1	-7%	3%	9%	66%	5	0%
CN(C)c1cccc2c1C(=O)c1ccccc1C2=O	-3%	45µM*	8.9µM*	28µM*	-9	-5%
Cc1ccccc1NC(=S)NCCc1c[nH]c2ccccc12	-2%	-25%	?	-2%[57 µM]	2	-12%
COc1ccccc1CCn1c(=O)c(-c2cc(F)cc(F)c2)nc2cncnc21	-18%	.	.	.	.	.
CSc1ccccc1NC(=O)CN(C)C(=O)COc1cccc2cccnc12	1%	22µM*	.	0%	-16	-8%
CCO/C=C1\SC(=S)N(c2ccc(Cl)cc2)C1=O	2%	-29%	-36%	-15%	-5	?
O=C(NC1CCCC1)C1C(c2ccccc2)=Nc2ccccc2N1C(=O)c1cc(Cl)cc(Cl)c1 (centres undefined)	.	.	.	.	-4	-8%
